The sequences below were run against RANGAP1 (assay: pooled miR-30 sensor sort-seq; sequence = guide strand). Conditions: shRNA.
Note: reference of the scale not given here.

Row | Sequence | sensor-assay potency score (higher = more potent)
1 | TTAGGGTCCAGAATCTTCCGTG | 0.289
2 | TAGGAAGGCAGAGACCACCTTC | 0.359
3 | AATCTCTTTAATCACATCTTTA | -1.26
4 | TAATCACATCTTTAGCATCTTC | -0.22
5 | TTTCCGGTGACATTCGGTCAGA | -1.19
6 | TTGAGTTTGAGGCTCTTGCCTT | -0.514
7 | TTCAACTCCGACTTCTTCTCTA | 0.789
8 | TTGGAGTTGAAGGACGAGGAGT | -0.814

Each sequence was assayed against RASGEF1A in the same assay as above. Conditions: shRNA.

Row | Sequence | sensor-assay potency score (higher = more potent)
9 | TGTTTCTTCTTCACCACCCGGC | 0.377
10 | TTCTTGTCCTTCTCGAAAGGAC | -0.791
11 | TAGGTCTTGGTCAGGTCCCCTC | -1
12 | TTGCAGAAGTTGCTGGACGGGT | -0.613
13 | AAACTTGGCTGTCTTGACCTTG | -0.781
14 | TGAATCTTCTTGTCCTTCTCGA | 0.828
15 | TGAAGAACTCCAACATGCGGGT | -0.41
16 | AAGGTGAAGATGTACGTCCTAT | 0.212
17 | ATGAAGAACTCCAACATGCGGG | -0.48
18 | AATCTTCTTGTCCTTCTCGAAA | -1.91
19 | TTTTTCCATGTGGTTCTCGGGA | -0.794
20 | TTCAGGAGCTGCACGATCTTGG | -0.661

— the OligoGym collection
